# Shiga inhibitor: inhibitors of Shiga toxin in Vero cells; Vero cells, Shiga toxin protein synthesis inhibition reporter; inhibition, % at 38.7 µM; hit rate 9.2% among 290,000; AID 2315; in the data active means inhibition mostly above about 28%, no sharp cut-off; inactive means mostly below about 43%; further: 0% is about no effect
# Pf growth 48h: P. falciparum growth inhibition at 48 hours (one generation); hit rate 5.9% among 310,000; P. falciparum luciferase growth in erythrocytes, 48 h; Potency, µM (top dose mostly 28.7 µM), without a hit: at the highest dose activity change, negative = inhibition, hits mostly inhibitors; further: potency means the concentration at half of the fitted maximal effect; on the % scale 0 is the no-effect control and ±100 the full control effect
#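 Luciferase-expressing P. falciparum in infected erythrocytes (2% hematocrit, 0.1% parasitemia final) in RPMI 1640/0.5% Albumax were exposed to compound for 48 hours at 37 C, 5% CO2; growth read as luminescence.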
# Cycloheximide cs: affects cycloheximide protein synthesis inhibition readout, counter-screen; cell reporter, cycloheximide protein synthesis inhibition counterscreen; max response, %; hit rate 12% among 300,000; in the data active means max response mostly above about 13%, no sharp cut-off; inactive means mostly below about 14%; further: read at 38.3 µM for the half of the compounds with a filed dose; 0% is about no effect
# Pf growth 96h: inhibits malaria parasite growth, 96 h; P. falciparum luciferase reporter growth, 96 h; Potency, µM (series often up to 28.7 µM), for the others: at the top dose activity change, negative = inhibition, actives largely listed as inhibitors; hit rate 6.9% among 320,000; AID 504834; further: potency means the concentration at half of the fitted maximal effect; on the % scale 0 is the no-effect control and ±100 the full control effect
#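 P. falciparum expressing integrated firefly luciferase grown in erythrocytes (2% hematocrit, 0.05% parasitemia final) with compounds for 96 hours at 37 C, 5% CO2. Growth inhibition read as loss of luminescence after adding luciferase detection reagent.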
# LmPK inh: LmPK (Leishmania mexicana) enzyme inhibition. Q27686. purified LmPK, Kinase-Glo ATP luminescence, 1 h. Potency, µM (highest dose often 57.5 µM), inactives show at the top dose activity change, negative = inhibition, usual class: inhibitors. hit rate 0.37% among 290,000. AID 1721; further: potency means the concentration at half of the fitted maximal effect; on the % scale 0 is the no-effect control and ±100 the full control effect
# Target sequence (Q27686 whole entry, looked up): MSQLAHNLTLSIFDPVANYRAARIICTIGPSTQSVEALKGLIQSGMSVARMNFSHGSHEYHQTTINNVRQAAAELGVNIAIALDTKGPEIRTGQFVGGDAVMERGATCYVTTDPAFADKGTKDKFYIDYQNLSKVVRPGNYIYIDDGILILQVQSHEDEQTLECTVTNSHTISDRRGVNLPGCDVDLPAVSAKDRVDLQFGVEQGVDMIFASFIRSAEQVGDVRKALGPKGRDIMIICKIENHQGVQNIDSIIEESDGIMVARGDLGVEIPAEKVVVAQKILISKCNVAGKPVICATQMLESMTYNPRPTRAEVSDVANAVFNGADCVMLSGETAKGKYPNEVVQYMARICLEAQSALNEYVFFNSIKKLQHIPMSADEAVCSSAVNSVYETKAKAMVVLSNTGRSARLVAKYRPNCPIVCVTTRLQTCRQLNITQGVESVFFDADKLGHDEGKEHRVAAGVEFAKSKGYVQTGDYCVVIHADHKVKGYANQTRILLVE
#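 Pyruvate kinase activity monitored as ATP production (luciferase luminescence). Conditions: 0.1 nM enzyme, 0.5 mM PEP, 0.1 mM ADP, 1 h, RT; normalized against uninhibited and no-enzyme wells.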
# * = called active by the depositor; ? = inconclusive; · = no result given; [ ] = dose if it differs, or a comment. Sampled rows, rich in hits. Any-hit rate of the full collection: about 22%. Unless noted, the call rests on the fitted dose curve; in most records, active means well fitted inhibition curve with a large enough effect; inconclusive means small, poorly fitted or top-dose-only effect, or another doubt; inactive means no such curve, though single readings can be large or run the other way.
SMILES,Shiga inhibitor,Pf growth 48h,Cycloheximide cs,Pf growth 96h,LmPK inh
Cc1cccc(NC(=S)N2CCN(C(=O)c3ccco3)CC2)c1C,5,7%,0,-9%,-3%
Cc1ccccc1NC(=O)Cc1nc(COC(=O)c2cccc(O)c2)cs1,·,?,·,-48%,·
O=[N+]([O-])c1ccc(Oc2c(F)c(F)nc(N3CCCC3)c2F)cc1,-5,-9%,-2,4%,-1%
CC(O)CNCCNCc1c(OCc2ccccc2)ccc2ccccc12 (centres undefined),-17,1.9µM*,-7,2.3µM*,2%
O=C(O)c1ccc(Nc2c3ccccc3nc3ccccc23)cc1,5,2.1µM*,13,8%,0%
CC(C)CCNC(=O)CN1C(=O)CN=C(c2ccccc2)c2ccccc21,-3,?,-4,?,0%
COCCN(C(=O)Nc1ccc(F)cc1F)c1nc2ccccc2s1,48*,83%,34*,-4%,-2%
CCn1c(=O)cc(SCC(=O)Nc2cccnc2)c2ccccc21,-3,14%,-1,12µM*,0%
Cc1onc(-c2ccccc2)c1CNS(=O)(=O)c1ccccc1[N+](=O)[O-],2,1%,-1,?,-1%
CC(C)OCCCN1CC(=O)N2C(c3ccccc3)c3[nH]c4ccccc4c3C[C@H]2C1=O (some centres undefined),56*,9.3µM*,21*,?,4%
CNc1nc(N)c([N+](=O)[O-])c(NC2CCCCC2)n1,-13,-27%,-12,?,-5%
CC(=O)c1sc2nsc(SCCN3CCCCC3)c2c1N,43,?,29*,?,-3%
O=C(Nc1ccc(Cl)cc1)N1CCC(c2nc(-c3cccs3)no2)CC1,49*,21%,24*,37%,-11%
Nc1ncnc2c1nc(Br)n2[C@@H]1O[C@H]2COP(=O)(O)O[C@@H]2[C@@H]1O,-6,·,-3,·,·
CCOC(=O)C1CCN(C/C=C/c2ccccc2[N+](=O)[O-])CC1,4,1%,-2,227%,3%
Cc1c(C(=O)N(Cc2cccc(Br)c2)C2CCS(=O)(=O)C2)oc2ccccc12 (centres undefined),-6,?,-10,13µM*,-9%
CC1CC=CC2C1C(=O)N(Cc1ccccc1)C2c1ccc(-c2ccoc2)cc1F (centres undefined),-5,·,8,·,·
COc1ccc(C(=O)Nc2ccccc2C(=O)NC(Cc2ccc(O)cc2)C(=O)NNC(=O)c2ccccc2Cl)cc1 (centres undefined),4,5.2µM*,12*,32%,1%
CN(c1cccc(Cl)c1)S(=O)(=O)c1cccc(C(=O)Nc2nc3ccccc3[nH]2)c1,32,15µM*,24*,?,2%
CC(C)C[C@@H](C(=O)N[C@@H](C(=O)O)c1ccccc1)N1C(=O)N2CCc3c([nH]c4ccccc34)[C@@]2(C)C1=O,-1,?,-3,?,-9%
Cc1ccc(C(=O)Nc2nc(=O)[nH]s2)cc1,2,72%,5,43%,-2%
CCC(=O)c1ccc(SC(=O)N(C)C)cc1O,27,50%,15*,113%,1%
O=C(c1cc(F)ccc1F)C1CCCN(C(=O)c2ccc(F)cc2Cl)C1 (centres undefined),5,-13%,-4,1.2µM*,1%
Cc1sc2nc(SCC(=O)NCc3ccco3)n(CCc3ccccc3)c(=O)c2c1C,-1,12µM*,-1,-1%,0%
Cc1c(-c2ccccc2)nc2ccccc2c1C(=O)Nc1ccncc1,-14,1.7µM*,-4,0.33µM*,0%
SMILES,Shiga inhibitor,Pf growth 48h,Cycloheximide cs,Pf growth 96h,LmPK inh
Cc1csc(NC(=O)C2CCCCC2)n1,·,74%,24*,129%,6%
COc1ccccc1CNC(=O)Cc1ccccc1,35*,0%,35*,-8%,-1%
COc1ccccc1CCc1nnc(CCC(=O)NCC2CCCO2)o1 (centres undefined),7,5%,4,-20%,7%
COc1cccc(NC(=O)CN2C(=O)c3cccnc3Oc3ccc(Cl)cc32)c1,12,13µM*,3,2%,-2%
COc1cccc(-n2c(SCC(=O)Nc3sc4c(c3C(N)=O)CCC4)nc3ccccc3c2=O)c1,12,4.1µM*,-1,-1%,1%
Oc1ccccc1OCc1nc2ccccc2s1,143*,156%,35*,9%,-20%
CCCCCOc1ccc(C(=O)CCC(=O)Nc2ccc(NC(C)=O)cc2)cc1,1,56%,-2,37%,3%
COc1ccc(NC(=O)c2ccc(S(=O)(=O)N3CCOCC3)o2)cc1,10,12%,15,-1%,2%
O=C(Cc1ccc(Br)cc1)Nc1ncc([N+](=O)[O-])s1,96*,-106%,68*,-1%,8%
COc1ccc(C2CC(c3ccc(Br)cc3)=NN2C(=O)c2cccnc2)cc1 (centres undefined),-16,-87%,-6,?,2%
O=C(Nc1ccc(S(=O)(=O)Nc2nccs2)cc1)c1c(F)c(F)c(F)c(F)c1F,-13,-8%,1,3.7µM*,-4%
O=C(CCC(=O)Nc1ccc(Br)cc1)N/N=C/c1ccccc1O,12,?,21*,?,-7%
c1ccc2c(c1)ccc1nnc(SCc3ccc4c(c3)OCCO4)n12,42*,·,42*,-27%,5%
Cc1ccc([N+](=O)[O-])cc1NC(=O)c1ccoc1C,48*,2%,35*,23%,-3%
Cn1c(SCc2nc3ccccc3s2)nnc1-c1cccs1,66*,-25%,60*,·,0%
S=C(Nc1ccccc1)N1N=C(c2cccs2)CC1c1cccs1 (centres undefined),20*,?,7,0%,1%
CCCC(=O)Nc1ccc(NC(=O)Cc2ccccc2)cn1,-8,11%,-1,·,1%
O=[N+]([O-])c1ncccc1OCc1ccc(Br)cc1F,-6,37%,-2,58%,5%
Cc1cc2ccccc2n2c(SCC(=O)N3CCOCC3)nnc12,24,9%,-4,?,2%
Cc1cc(NC(=O)COC(=O)CCS(=O)(=O)c2cc(Cl)ccc2Cl)no1,13,7%,-3,-8%,-9%
Cc1cccc(NC(=S)N(C)C)c1C,30*,36%,-2,7%,1%
C/C(=N\Nc1nc(-c2ccccn2)nc2ccccc12)c1ccc(F)cc1,2,?,-2,-33%,-5%

# Screening results deposited in PubChem BioAssay by National Center for Advancing Translational Sciences (NCATS).
